Results published in PubChem BioAssay AID1345085 (National Center for Advancing Translational Sciences (NCATS), 2018).
Records with an inconclusive call do not appear. Values without a mark were called inactive. Calls of active or inactive are those of the source. The call rests on the fitted dose curve; in most records, active means well fitted cell-killing curve with a large enough effect; inconclusive means small, poorly fitted or top-dose-only effect, or effect the other way; inactive means no such curve, though single readings can be large or run the other way.

Test system: C33A
Assay: Confirmatory qHTS for gynecologic anti-cancer compounds from libraries of approved drugs and bioactive compounds; further: nearly all actives have a fitted effect of over 55% in size
Settings: gynecologic cancer cell panel viability, ATPlite luminescence, 48 h; series mostly up to 57.6 µM; activity change, negative = viability loss: at the top concentration
How it was run: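 Viability is measured as ATP-dependent luciferase light using ATPlite, read 15 min after reagent addition at room temperature. Compounds, in DMSO, span 57.5 uM down to 0.977 nM over 11 threefold steps for 48 h.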
On the % scale 0 is the no-effect control and ±100 the full control effect; potency means the concentration at half of the fitted maximal effect.

Compound	activity change, negative = viability loss	Potency
COc1cc(-c2nn(C3CCC(N4CCN(C(C)=O)CC4)CC3)c3ncnc(N)c23)ccc1NC(=O)c1cc2ccccc2n1C (centres undefined)	-12.7%	–
COc1cccc2c1C(=O)c1c(O)c3c(c(O)c1C2=O)C[C@@](O)(C(=O)CO)C[C@@H]3O[C@H]1C[C@H](N)[C@H](O)[C@H](C)O1	–	1.22 µM (active)
CN(C)c1ccc2nc3ccc(=[N+](C)C)cc-3sc2c1	–	21.7 µM (active)
Cc1cc(SCc2sc(-c3ccc(C(F)(F)F)cc3)nc2C)ccc1OCC(=O)O	-0.815%	–
